For 1 sequence, binding signal results are on record in paper PMC7862700, “An all-to-all approach to the identification of sequence-specific readers for epigenetic DNA modifications on cytosine”.

Holding throughout (experiment): DAPPL (digital affinity profiling via proximity ligation, sequencing); 10 mM Tris-HCl pH 7.5, 50 mM NaCl, 1 mM DTT, 4% glycerol, room temperature, 30 min; GST-TFs on glutathione beads, 16-mer random dsDNA library, 0.1% formaldehyde crosslink after washing; high values mean tight binding
Common to all, as to details: protein: recombinant; tags: N-terminal GST; dsDNA, one strand shown

One assay concerns the target T1, FLI1 (Homo sapiens, UniProt Q01543 1-452).
T1 sequence: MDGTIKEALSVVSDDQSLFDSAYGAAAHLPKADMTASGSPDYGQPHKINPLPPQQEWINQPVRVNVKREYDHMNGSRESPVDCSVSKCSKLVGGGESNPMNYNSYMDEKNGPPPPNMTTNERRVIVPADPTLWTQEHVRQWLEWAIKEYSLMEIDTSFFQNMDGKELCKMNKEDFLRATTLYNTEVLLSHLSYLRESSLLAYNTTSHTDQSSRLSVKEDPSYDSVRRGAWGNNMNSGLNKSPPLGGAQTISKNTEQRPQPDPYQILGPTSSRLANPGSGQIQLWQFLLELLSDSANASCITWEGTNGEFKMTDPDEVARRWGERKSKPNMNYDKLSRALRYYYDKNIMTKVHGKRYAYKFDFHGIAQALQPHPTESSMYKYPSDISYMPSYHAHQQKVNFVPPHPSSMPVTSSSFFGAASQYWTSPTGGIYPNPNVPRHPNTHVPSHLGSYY
The gist of the method:
(§1)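 Beads coated with glutathione captured GST-fused human transcription factors that had been expressed in yeast, and the factors were then given DNA barcodes and pooled with a tag-only sample. The pools were incubated with 200 nmole of a random double-stranded 16-mer DNA library in Tris/NaCl/DTT/glycerol buffer for 30 min at room temperature, washed, crosslinked with 0.1% formaldehyde and proximity-ligated with BsaI/T4 ligase at 37 °C for 1 h. PCR amplification and Illumina NextSeq500 sequencing came last. Binding signal is each hexamer's read frequency for a factor divided by its frequency for the tag-only sample.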

In another assay the target is ELF1 (Homo sapiens, UniProt P32519 1-619). The procedure, abridged:
as §1

In the next assay the target is SPI1 (Homo sapiens, UniProt P17947 1-270). The gist of the method: as §1
The target in a further assay is SPIB (Homo sapiens, UniProt Q01892 1-262). The procedure, abridged: as §1
The next assay concerns the target T2, ELK3 (Homo sapiens, UniProt P41970 1-407).
T2 sequence: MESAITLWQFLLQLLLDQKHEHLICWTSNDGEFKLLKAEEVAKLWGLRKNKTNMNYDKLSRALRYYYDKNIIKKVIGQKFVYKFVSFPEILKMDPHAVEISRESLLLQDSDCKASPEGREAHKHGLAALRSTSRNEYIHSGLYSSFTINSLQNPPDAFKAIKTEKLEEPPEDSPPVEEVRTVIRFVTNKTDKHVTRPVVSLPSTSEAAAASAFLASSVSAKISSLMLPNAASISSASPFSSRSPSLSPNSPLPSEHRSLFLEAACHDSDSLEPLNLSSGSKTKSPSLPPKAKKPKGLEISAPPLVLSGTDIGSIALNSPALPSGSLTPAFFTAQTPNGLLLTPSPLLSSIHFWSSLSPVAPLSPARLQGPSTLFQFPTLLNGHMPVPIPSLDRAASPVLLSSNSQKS
The gist of the method:
as §1

A further assay has as its target ETV5 (Homo sapiens, UniProt P41161 1-510). The procedure, abridged: as §1
A further assay has as its target T3, SPIC (Homo sapiens, UniProt Q8N5J4 1-248).
T3 sequence: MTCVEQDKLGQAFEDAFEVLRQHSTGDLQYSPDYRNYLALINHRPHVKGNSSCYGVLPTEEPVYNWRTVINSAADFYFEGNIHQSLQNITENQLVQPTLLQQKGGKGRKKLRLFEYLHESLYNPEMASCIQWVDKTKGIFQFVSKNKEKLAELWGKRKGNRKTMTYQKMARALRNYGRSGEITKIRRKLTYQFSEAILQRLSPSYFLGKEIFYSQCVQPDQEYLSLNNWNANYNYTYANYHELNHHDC
The gist of the method: as §1

In the next assay the target is T4, ERF (Homo sapiens, UniProt P50548 1-548).
T4 sequence: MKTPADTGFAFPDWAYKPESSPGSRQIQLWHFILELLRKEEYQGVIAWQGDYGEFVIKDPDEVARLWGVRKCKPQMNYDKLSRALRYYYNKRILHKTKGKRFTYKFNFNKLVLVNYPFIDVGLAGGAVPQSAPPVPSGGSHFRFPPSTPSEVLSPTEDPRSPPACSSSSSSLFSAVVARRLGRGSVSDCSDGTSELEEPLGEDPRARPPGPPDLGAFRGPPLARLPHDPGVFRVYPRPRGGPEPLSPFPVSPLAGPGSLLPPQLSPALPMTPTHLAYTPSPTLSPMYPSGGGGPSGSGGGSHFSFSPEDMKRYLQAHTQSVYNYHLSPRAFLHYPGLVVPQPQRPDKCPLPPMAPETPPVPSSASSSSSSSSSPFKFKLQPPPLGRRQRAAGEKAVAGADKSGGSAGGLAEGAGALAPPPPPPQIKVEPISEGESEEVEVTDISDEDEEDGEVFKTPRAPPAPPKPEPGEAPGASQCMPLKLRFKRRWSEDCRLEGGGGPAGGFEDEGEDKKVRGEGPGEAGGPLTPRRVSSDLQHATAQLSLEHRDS
The procedure, abridged:
as §1

Another assay concerns the target T5, ETV3L (Homo sapiens, UniProt Q6ZN32 1-361).
T5 sequence: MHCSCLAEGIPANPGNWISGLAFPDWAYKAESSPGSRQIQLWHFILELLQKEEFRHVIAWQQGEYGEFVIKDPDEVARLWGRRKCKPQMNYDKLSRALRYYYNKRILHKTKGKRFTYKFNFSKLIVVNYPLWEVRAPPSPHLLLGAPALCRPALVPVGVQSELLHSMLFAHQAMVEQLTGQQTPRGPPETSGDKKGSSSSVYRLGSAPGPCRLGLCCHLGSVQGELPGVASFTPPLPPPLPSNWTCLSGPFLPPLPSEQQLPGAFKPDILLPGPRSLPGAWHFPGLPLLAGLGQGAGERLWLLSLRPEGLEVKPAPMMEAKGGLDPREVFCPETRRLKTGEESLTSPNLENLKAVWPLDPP
The procedure, abridged: as §1

Another assay has as its target T6, ETS2 (Homo sapiens, UniProt P15036 1-469).
T6 sequence: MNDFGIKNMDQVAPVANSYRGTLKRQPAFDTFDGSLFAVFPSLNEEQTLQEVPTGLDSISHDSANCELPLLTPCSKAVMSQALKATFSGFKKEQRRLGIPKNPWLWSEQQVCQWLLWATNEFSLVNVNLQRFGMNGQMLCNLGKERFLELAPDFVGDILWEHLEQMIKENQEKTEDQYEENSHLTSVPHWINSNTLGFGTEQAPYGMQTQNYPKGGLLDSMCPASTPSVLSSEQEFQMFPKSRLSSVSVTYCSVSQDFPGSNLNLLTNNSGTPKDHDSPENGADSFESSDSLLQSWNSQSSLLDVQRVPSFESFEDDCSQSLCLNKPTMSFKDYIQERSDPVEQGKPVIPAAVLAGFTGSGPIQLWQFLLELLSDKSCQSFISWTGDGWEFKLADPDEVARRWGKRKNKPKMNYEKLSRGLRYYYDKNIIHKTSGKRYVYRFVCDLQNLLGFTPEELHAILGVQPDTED
The procedure, abridged: as §1

The target in a further assay is ETV6 (Homo sapiens, UniProt P41212 1-452). The gist of the method:
as §1

Sequence of ETV6 (P41212 whole entry): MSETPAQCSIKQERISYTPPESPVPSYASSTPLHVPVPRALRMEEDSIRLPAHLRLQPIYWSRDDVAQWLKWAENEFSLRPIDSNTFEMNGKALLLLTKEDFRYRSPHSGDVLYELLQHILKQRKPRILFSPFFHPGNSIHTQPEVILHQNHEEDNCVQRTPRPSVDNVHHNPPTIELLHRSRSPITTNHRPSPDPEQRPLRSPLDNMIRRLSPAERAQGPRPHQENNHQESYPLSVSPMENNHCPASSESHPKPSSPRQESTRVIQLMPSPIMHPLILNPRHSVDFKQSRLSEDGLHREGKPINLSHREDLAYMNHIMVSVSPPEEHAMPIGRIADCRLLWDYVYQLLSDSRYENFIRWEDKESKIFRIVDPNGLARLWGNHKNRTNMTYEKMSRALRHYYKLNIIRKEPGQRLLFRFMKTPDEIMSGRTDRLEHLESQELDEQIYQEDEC
Sequence of ELF1 (P32519 whole entry): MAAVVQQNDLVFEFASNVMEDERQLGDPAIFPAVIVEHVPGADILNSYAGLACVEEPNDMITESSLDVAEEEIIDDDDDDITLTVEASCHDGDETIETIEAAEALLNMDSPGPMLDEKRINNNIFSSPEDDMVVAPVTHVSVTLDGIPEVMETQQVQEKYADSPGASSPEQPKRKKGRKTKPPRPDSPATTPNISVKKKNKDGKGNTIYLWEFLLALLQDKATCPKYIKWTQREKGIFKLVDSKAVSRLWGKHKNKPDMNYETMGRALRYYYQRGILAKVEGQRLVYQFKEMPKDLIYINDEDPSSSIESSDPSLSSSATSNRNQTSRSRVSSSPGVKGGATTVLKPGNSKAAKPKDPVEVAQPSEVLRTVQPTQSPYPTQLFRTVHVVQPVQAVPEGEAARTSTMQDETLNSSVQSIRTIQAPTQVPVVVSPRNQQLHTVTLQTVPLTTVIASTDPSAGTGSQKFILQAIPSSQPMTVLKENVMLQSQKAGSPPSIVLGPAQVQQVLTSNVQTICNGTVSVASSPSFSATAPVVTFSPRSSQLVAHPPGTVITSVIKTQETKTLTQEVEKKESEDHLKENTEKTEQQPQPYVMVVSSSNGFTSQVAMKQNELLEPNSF
Sequence of ETV5 (P41161 whole entry): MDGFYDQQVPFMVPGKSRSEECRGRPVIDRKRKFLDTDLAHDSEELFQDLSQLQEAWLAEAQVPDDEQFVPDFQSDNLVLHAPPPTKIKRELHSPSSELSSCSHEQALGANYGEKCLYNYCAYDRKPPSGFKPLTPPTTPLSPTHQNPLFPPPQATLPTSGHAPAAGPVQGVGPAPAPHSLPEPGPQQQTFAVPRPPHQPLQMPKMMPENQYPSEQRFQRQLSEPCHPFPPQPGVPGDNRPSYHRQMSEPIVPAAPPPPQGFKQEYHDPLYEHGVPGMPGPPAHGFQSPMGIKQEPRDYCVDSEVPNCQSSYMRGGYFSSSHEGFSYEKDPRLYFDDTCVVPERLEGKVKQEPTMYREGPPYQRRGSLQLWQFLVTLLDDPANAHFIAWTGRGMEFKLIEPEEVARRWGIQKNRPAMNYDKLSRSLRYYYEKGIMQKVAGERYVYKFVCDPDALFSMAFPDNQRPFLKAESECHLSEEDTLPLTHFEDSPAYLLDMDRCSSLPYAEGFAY
Sequence of SPIB (Q01892 whole entry): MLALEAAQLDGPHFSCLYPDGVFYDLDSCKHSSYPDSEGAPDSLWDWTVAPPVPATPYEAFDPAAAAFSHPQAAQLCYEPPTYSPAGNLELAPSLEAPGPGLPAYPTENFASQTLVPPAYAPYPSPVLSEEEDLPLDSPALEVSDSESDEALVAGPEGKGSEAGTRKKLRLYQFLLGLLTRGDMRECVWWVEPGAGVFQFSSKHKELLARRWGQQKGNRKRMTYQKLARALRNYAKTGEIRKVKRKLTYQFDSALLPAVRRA

As for GTTATA, the binding signal in the assay with FLI1 is 1.12 fold enrichment (6-mer frequency, TF over GST control); in the assay with ELF1 it was 1.03 fold enrichment (6-mer frequency, TF over GST control); with SPI1 it was 1.01 fold enrichment (6-mer frequency, TF over GST control); with SPIB it was 1.03 fold enrichment (6-mer frequency, TF over GST control); with ELK3 it was 1.06 fold enrichment (6-mer frequency, TF over GST control); in the assay with ETV5, 1.04 fold enrichment (6-mer frequency, TF over GST control). Moreover, the binding signal was 1.15 fold enrichment (6-mer frequency, TF over GST control) with SPIC; 1.03 fold enrichment (6-mer frequency, TF over GST control) in the assay with ERF; 1.06 fold enrichment (6-mer frequency, TF over GST control) in the assay with ETV3L; 1.06 fold enrichment (6-mer frequency, TF over GST control) in the assay with ETS2; 1 fold enrichment (6-mer frequency, TF over GST control) in the assay with ETV6.
